The source of these data is PubChem BioAssay.

Assay [1] relates to PRMT1 (protein arginine N-methyltransferase 1). In words: PRMT1 binders on small-molecule microarrays, primary screen, biochemical, small-molecule microarray, 635 nm fluorescence (AID 1088).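 Further: binding of Prmt1 protein to compounds spotted on small-molecule microarray slides.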 To be noted: small-molecule microarray binding, higher = more signal.
Assay [2] can be described thus: yeast growth modulation, basal conditions, primary screen, YJM789 clinical isolate, OD600, 24 h (AID 1089).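 Further: growth of clinical yeast isolate S. cerevisiae YJM 789 seeded 1000 cells per well; test concentration not given here.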 Particulars: S. cerevisiae YJM789 growth, higher = more signal, called active from +8 up or from −8 down.
The nature of assay [3]: fission yeast growth modulation, primary screen, strain 972, OD600, 24 h, no modulator (AID 1090).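 Further: basal condition with compound alone and no growth modifier present; test concentration not given here.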 To be noted: S. pombe 972 growth, higher = more signal, called active from +8 up or from −8 down.
A short description of assay [4]: S. cerevisiae growth modulation with rapamycin, primary screen, strain BY4716, OD600, 96 h (AID 1091). Further: test concentration not given here. To be noted: higher = more signal, called active from +8 up or from −8 down.
The target of assay [5] is Torsin-1A-interacting protein 2 (Homo sapiens) (UniProt Q8NFQ8). In words: LULL1 binders on small-molecule microarray, primary screen, cell lysate, human LULL1 lysate, 635/667 nm fluorescence (AID 1092).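 Further: probe is lysate of COS7 cells overexpressing human LULL1; score merges per-feature 667 nm fluorescence with signal-to-noise.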 Particulars: hLULL1 lysate binding, 635 nm fluorescence, higher = more signal.
Chain of Torsin-1A-interacting protein 2 (Homo sapiens) (Q8NFQ8 whole entry, looked up): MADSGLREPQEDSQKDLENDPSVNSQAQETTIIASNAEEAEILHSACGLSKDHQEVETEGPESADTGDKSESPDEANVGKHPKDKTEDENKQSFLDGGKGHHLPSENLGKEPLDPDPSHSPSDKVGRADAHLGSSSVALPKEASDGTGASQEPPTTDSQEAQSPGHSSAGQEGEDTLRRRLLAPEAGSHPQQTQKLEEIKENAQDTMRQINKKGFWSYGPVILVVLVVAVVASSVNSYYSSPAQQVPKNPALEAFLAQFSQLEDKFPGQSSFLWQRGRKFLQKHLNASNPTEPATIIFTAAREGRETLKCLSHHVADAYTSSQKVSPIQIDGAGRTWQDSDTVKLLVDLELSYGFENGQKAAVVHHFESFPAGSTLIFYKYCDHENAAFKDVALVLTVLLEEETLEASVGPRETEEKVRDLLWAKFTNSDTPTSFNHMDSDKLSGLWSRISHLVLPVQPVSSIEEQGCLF
Assay [6] is described as follows: E. coli growth modulation, two-sided OD650, primary screen, E. coli filamentation project, strain DRC41, 24 h (AID 1093).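 Further: MC1000 strain lacking acrAB efflux and sulA so SOS filamentation is blocked; test concentration not given here.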 Particulars: OD650, 24 h, higher = more signal, called active from +8 up or from −8 down.
Assay [7] is described as follows: small-molecule microarray binders of probe aLefty2, primary screen, biochemical, biotinylated probe, 635/667 nm fluorescence (AID 1094).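 Further: score merges spot fluorescence near 667 nm with spot signal-to-noise ratio.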 To be noted: higher = more signal.
Assay [8] relates to Noggin (protein binding on small-molecule microarray). In words: Noggin binders on small-molecule microarray, primary screen, biochemical, 635/667 nm fluorescence (AID 1095).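 Further: score merges 667 nm feature fluorescence with signal to noise over triplicate slides.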 Particulars: 635 nm fluorescence, higher = more signal.
Assay [9] deals with Neurogenic locus notch homolog protein 3 (Homo sapiens) (UniProt Q9UM47). In words: NOTCH3 binders on small-molecule microarray, primary screen, biochemical, 635/667 nm fluorescence (AID 1096). Particulars: NOTCH3 binding, 635 nm fluorescence, higher = more signal.
Chain of Neurogenic locus notch homolog protein 3 (Homo sapiens) (Q9UM47 whole entry, looked up): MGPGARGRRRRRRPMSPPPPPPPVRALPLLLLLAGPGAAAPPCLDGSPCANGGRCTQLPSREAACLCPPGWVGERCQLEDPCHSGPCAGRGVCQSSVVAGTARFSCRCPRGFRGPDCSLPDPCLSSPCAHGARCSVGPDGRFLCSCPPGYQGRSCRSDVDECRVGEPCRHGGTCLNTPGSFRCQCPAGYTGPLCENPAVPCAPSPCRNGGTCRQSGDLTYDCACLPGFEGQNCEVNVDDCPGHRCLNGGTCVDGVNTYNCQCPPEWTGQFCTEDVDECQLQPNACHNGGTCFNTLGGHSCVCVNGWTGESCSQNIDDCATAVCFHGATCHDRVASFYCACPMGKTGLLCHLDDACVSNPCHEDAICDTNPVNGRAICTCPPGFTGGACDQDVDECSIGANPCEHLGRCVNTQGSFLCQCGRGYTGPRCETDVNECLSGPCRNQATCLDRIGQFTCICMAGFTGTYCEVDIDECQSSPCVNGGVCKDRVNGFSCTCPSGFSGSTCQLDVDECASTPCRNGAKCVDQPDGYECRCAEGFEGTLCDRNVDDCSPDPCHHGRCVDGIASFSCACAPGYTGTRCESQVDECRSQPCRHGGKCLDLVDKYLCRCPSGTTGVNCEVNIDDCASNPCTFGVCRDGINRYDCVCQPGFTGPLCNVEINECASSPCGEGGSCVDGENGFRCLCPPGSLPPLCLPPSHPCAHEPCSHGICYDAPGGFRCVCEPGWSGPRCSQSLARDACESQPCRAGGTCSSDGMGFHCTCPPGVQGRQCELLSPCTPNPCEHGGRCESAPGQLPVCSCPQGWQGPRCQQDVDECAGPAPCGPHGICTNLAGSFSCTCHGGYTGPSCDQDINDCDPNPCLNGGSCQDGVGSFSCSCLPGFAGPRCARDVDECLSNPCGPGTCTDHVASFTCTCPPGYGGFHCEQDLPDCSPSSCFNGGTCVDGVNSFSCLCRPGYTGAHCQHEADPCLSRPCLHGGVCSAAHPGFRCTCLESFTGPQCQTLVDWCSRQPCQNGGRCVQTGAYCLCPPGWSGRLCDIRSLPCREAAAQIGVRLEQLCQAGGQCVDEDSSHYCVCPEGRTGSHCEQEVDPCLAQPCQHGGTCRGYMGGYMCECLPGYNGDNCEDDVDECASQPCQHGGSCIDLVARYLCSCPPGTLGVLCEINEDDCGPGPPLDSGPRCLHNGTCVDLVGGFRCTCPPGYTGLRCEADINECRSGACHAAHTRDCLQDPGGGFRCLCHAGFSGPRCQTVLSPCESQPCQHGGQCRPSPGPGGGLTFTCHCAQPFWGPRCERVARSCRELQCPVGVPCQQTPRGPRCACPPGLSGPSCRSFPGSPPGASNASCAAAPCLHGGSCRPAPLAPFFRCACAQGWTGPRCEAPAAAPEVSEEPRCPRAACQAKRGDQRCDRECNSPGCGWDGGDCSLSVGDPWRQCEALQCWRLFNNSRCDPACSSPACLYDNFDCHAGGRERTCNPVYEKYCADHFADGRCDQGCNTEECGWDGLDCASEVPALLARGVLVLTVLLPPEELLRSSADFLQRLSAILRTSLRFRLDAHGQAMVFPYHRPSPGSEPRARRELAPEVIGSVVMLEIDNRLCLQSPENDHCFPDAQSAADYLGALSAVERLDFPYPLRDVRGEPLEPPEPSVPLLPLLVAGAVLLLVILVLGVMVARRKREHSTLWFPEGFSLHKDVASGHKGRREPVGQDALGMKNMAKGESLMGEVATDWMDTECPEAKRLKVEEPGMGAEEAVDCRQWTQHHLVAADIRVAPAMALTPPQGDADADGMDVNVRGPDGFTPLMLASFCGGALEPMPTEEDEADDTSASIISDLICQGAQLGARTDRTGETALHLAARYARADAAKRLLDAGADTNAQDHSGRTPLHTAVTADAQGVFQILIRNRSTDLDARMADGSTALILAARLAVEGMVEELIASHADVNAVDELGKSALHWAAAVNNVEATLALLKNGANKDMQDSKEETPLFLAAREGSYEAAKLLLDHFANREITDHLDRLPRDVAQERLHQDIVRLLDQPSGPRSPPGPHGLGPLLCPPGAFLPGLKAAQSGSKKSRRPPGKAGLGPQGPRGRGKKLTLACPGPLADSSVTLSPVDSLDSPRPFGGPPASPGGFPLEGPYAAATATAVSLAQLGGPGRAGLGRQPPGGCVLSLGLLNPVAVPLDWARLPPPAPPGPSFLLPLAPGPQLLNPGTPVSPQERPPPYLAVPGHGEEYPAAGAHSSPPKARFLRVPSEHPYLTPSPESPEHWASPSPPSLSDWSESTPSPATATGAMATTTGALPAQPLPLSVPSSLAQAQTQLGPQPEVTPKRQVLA
A short description of assay [10]: small-molecule microarray binders of probe aEGFR, primary screen, biochemical, biotinylated probe, 635/667 nm fluorescence (AID 1097).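 Further: probe is a biotinylated anti-EGFR antibody binding compounds printed on slides; score combines fluorescence near 667 nm and signal to noise of each spot.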 Particulars: higher = more signal.
In assay [11] the test system is Plasmodium falciparum Sir2 (PF13_0152, Sir2A). Description: pfSir2 binders on small-molecule microarrays, primary screen, biochemical, small-molecule microarray, 635 nm fluorescence (AID 1098).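 Further: score merges spot fluorescence intensity with its signal-to-noise ratio.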 To be noted: small-molecule microarray binding, fluorescence 635 nm; higher = more signal.
Assay [12] in a line: small-molecule microarray binders of probe aDKK1, primary screen, biochemical, biotinylated probe, 635/667 nm fluorescence (AID 1099).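 Further: score merges 667nm spot fluorescence with signal to noise across triplicate slides; reference of the scale not given here.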 Particulars: higher = more signal.
The nature of assay [13]: small-molecule microarray binders of probe aCHRDL2, primary screen, biochemical, biotinylated probe, 635/667 nm fluorescence (AID 1100). Particulars: higher = more signal.
A short description of assay [14]: splicing luciferase reporter signal modulators, primary screen, spliceosome inhibition project, cell-based, HEK293, splice +/- reporter (AID 1101).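 Further: HEK293 cells carrying a splicing-competent luciferase reporter gene; test concentration not given here.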 Particulars: luminescence, 24 h, higher = more signal, called active from +8 up or from −8 down. In general terms: Reporter assays use an easily measured gene product as a stand-in for the process of interest.
The target in assay [15] is Fibroblast growth factor 10 (Homo sapiens) (UniProt O15520). Description: FGF10 binders on small-molecule microarrays, primary screen, biochemical, small-molecule microarray, 635 nm fluorescence (AID 1102). To be noted: FGF10 binding, fluorescence 635 nm, higher = more signal.
Chain of Fibroblast growth factor 10 (Homo sapiens) (O15520 whole entry, looked up): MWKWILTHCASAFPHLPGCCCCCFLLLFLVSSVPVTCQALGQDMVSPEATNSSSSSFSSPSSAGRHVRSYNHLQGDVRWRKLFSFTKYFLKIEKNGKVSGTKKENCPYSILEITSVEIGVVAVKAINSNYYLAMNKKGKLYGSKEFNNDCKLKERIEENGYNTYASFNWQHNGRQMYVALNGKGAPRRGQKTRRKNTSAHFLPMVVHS
The subject of assay [16] is glycogen synthase kinase-3 (GSK3A per assay name; protocol says GSK3B). Description: GSK3 binders on small-molecule microarrays, primary screen, biochemical, small-molecule microarray, 635 nm fluorescence, GSK3A (AID 1103). Further: the record names both GSK3A and GSK3B. Particulars: small-molecule microarray binding, fluorescence 635 nm; higher = more signal.
In assay [17] the target is Epidermal growth factor receptor (Homo sapiens) (UniProt P00533). Description: EGFR binders on small-molecule microarrays, primary screen, biochemical, small-molecule microarray, 635 nm fluorescence (AID 1104).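 Further: score merges 667 nm emission intensity with spot signal to noise over triplicate slides.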 To be noted: EGFR binding, higher = more signal.
Chain of Epidermal growth factor receptor (Homo sapiens) (P00533 whole entry, looked up): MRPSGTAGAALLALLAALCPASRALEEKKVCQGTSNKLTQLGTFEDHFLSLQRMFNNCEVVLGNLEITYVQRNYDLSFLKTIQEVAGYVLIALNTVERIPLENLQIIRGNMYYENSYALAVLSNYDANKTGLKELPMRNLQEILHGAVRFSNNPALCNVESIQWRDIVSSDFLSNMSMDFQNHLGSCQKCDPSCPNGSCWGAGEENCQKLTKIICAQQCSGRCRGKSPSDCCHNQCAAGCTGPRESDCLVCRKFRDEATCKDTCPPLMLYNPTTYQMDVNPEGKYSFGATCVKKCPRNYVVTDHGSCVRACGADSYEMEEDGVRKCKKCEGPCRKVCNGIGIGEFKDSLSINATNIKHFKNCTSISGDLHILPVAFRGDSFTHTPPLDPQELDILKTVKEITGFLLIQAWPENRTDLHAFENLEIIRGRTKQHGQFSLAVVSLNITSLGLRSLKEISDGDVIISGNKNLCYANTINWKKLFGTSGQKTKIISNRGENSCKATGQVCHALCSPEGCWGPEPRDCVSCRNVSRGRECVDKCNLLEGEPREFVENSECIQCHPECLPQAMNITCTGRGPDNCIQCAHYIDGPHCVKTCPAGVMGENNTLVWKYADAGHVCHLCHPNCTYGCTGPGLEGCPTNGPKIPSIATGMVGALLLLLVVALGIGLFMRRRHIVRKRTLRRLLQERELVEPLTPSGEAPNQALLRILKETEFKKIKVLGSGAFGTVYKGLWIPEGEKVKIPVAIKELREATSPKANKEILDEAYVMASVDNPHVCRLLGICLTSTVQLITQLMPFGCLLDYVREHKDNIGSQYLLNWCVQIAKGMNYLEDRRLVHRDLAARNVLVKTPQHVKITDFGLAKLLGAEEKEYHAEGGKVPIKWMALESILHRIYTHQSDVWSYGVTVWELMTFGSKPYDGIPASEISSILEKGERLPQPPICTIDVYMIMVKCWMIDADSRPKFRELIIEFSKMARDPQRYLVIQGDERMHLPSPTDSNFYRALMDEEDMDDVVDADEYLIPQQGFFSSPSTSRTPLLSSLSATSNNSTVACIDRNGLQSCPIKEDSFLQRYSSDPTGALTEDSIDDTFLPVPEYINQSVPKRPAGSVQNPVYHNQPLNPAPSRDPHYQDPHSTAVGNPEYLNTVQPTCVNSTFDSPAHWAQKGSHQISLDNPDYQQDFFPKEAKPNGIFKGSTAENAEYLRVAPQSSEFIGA
For assay [18], the target named is Follistatin-related protein 3 (Homo sapiens) (UniProt O95633). In words: FSTL3 binders on small-molecule microarrays, primary screen, biochemical, small-molecule microarray, 635 nm fluorescence (AID 1105).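 Further: score merges emission near 667 nm and signal to noise per printed spot across three slides.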 Particulars: FSTL3 binding, higher = more signal.
Chain of Follistatin-related protein 3 (Homo sapiens) (O95633 whole entry, looked up): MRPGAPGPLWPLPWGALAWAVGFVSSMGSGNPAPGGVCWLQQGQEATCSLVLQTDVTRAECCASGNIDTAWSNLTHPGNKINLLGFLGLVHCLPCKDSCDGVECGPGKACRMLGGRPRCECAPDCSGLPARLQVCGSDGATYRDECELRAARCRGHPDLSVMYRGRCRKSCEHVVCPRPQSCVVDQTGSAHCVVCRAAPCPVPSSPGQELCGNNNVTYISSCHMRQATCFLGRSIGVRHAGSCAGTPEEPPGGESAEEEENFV
The target in assay [19] is Dickkopf-related protein 1 (Homo sapiens) (UniProt O94907). Description: DKK1 binders on small-molecule microarrays, primary screen, biochemical, small-molecule microarray, 635 nm fluorescence scan (AID 1106).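 Further: score merges emission near 667 nm with signal to noise over three replicate slides.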 Particulars: DKK1 binding, higher = more signal.
Chain of Dickkopf-related protein 1 (Homo sapiens) (O94907 whole entry, looked up): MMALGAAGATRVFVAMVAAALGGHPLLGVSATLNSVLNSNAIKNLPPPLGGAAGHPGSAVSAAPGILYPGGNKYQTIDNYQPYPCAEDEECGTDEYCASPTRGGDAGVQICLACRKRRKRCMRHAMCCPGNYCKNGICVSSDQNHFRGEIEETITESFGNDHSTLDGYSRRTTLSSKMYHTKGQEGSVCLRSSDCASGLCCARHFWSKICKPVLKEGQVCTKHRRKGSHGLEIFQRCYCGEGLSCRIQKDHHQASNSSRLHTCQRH
Assay [20] deals with Inhibin beta A chain (activin A). In words: INHBA (activin A) binders on microarrays, primary screen, biochemical, small-molecule microarray, 635 nm fluorescence scan (AID 1107).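 Further: mouse activin A protein probed at 4.33 µg/mL on printed slides; score merges bound-protein fluorescence near 667 nm with spot signal-to-noise.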 To be noted: small-molecule microarray binding, higher = more signal.

Activity calls are given as the source filed them.

For `NC(=O)NCC#Cc1ccc2c(c1)[C@]1(C(=O)N2)[C@H](C(=O)O)[C@H]2C(=O)O[C@H](c3ccccc3)[C@H](c3ccccc3)N2[C@@H]1c1ccc(OCCO)cc1`, the composite z-score is 1.1 in assay [1]; 1.37 in [5]; -0.199 in assay [7]; 0.205 in assay [8]; 0.1 in assay [9]; -0.181 in assay [10]. In addition, the composite z-score is 1.49 in assay [11]; 0.0638 in assay [12]; 0.799 in assay [13]; 0.261 in assay [15]; -0.547 in assay [16]; -0.03 in [17]. Also, the results for the composite z-score in assay [18], in assay [19] and in assay [20] were 0.582, 0.158 and 0.882, respectively. Further, the z-score in assay [2] is 0.33 (inactive); in [3], 0.459 (inactive); in [4], -0.524 (inactive); in assay [6], 0.8 (inactive); in assay [14], -0.253 (inactive).
As for `O=C1N(Cc2ccccc2)Cc2ccccc2[C@@H]2OC(c3ccc(OCCCO)cc3)=N[C@]12CCS(=O)(=O)c1ccccc1`, the composite z-score in assay [1] was found to be 1.57; in assay [5], 2.96; in [7], 0.228; in assay [8], 0.49; in [9], 0.763; in assay [10] it was 0.209. Also, the composite z-score was 0.596 in assay [11]; -0.0422 in assay [12]; 1.05 in assay [13]; 1.04 in assay [15]; 0.309 in assay [16]; 0.607 in assay [17]. Besides, the composite z-score in assay [18] was 0.291; in assay [19], -0.222; in assay [20], 0.772. The z-score in [2] is 1.01 (inactive); in [3] it was 1.41 (inactive); in assay [4], 14.9 (active); in assay [6], 0.0267 (inactive); in [14] it was 0.0631 (inactive).
On to `CC(C)C[C@@H]1NC(=O)[C@@H]2C[C@H](C(=O)NCCCCCN)[C@H](c3ccc(O)cc3)N2C1=O`, for which the composite z-score is 1.57 in assay [1]; 2.57 in [5]; -0.109 in [7]; 1.47 in assay [8]; 0.894 in assay [9]; -0.0078 in assay [10]. Moreover, the composite z-score is 0.311 in assay [11]; 0.283 in assay [12]; 0.403 in [13]; 0.843 in assay [15]; 1.31 in [16]; 0.0233 in [17]. Besides, the composite z-score in assay [18] worked out at 1.26; in assay [19] it was 0.93; in [20], 0.585. The z-score in assay [2] was 0.563 (inactive); in assay [3], 0.32 (inactive); in assay [4], 0.965 (inactive); in [6], -0.687 (inactive); in assay [14] it was 0.103 (inactive).
With `CCCCC(O)C1C=CC2C(=O)N(c3ccccc3)C(=O)C2N1Nc1ccc(C(C)C)cc1` (stereo not given), the composite z-score was 1.37 in assay [1]; 3.01 in assay [5]; -0.122 in assay [7]; 0.49 in assay [8]; 1.03 in assay [9]; -0.067 in assay [10]. For the same compound, the composite z-score in assay [11] is 0.562; in assay [12] it was -0.109; in [13], 0.214; in [15] it was 1.05; in assay [16], 1.26; in assay [17], 0.341. The figures for the composite z-score in assay [18], in [19] and in assay [20] were 1.04, 0.223 and 0.63, respectively. In addition, the z-score in assay [2] was 0.603 (inactive); in [3], -0.582 (inactive); in assay [4], 0.0624 (inactive); in assay [6] it was -1.32 (inactive); in assay [14], -0.479 (inactive).
Take `CCCNC(=O)[C@@]1(c2ccc([N+](=O)[O-])cc2)CC(=O)N(C2CCCCC2)[C@@H]1c1ccc(CO)cc1`: the composite z-score in assay [1] is 1.57; in assay [5], 2.8; in assay [7], 0.0744; in [8] it was 1.65; in assay [9] it was 1.04; in assay [10] it was -0.0729. Besides, the composite z-score in assay [11] came to 0.472; in [12], 0.175; in assay [13], 0.39; in [15], 0.946; in assay [16] it was 1.22; in assay [17], 0.237. In addition, the composite z-score amounted to 0.869 in [18], 0.301 in assay [19] and 0.254 in [20]. Besides, the z-score in [2] was 1.3 (inactive); in assay [3], -0.514 (inactive); in [4], 1.11 (inactive); in assay [6] it was 0.824 (inactive); in [14], -0.867 (inactive).
